PubChem BioAssay (EPA / NIEHS)
Active and inactive are the calls of the source. Rule for the calls: active = hit-call score of the fitted dose curve at least 0.9, where 1 is the maximum; inactive = score below 0.9.

Legend:
Conditions in all cases: mRNA level, 48 h; actives raise or lower the signal
[1] = read-out: growth arrest and DNA damage 45 (GADD45G), GADD45G (gene 10912); experiment: LTEA_HepaRG_GADD45G: Life Technologies and Expression Analysis (LTEA) Assay for growth arrest and DNA damage 45 (GADD45G) using HepaRG (AID 2283499)
Outline: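 Gain or loss of GADD45G mRNA, quantified by TaqMan qRT-PCR against three housekeeping genes, is fitted in both directions relative to 0.5% DMSO. Human HepaRG cultures receive test chemical for 48 h at up to 100 uM.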

[2] = read-out: Glutamate-cysteine ligase regulatory (GCLM), GCLM (gene 2730); experiment: LTEA_HepaRG_GCLM: Life Technologies and Expression Analysis (LTEA) Assay for Glutamate-cysteine ligase regulatory (GCLM) using HepaRG (AID 2283500)
Outline: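 Differentiated human HepaRG cells exposed 48 h in serum-free induction medium to 8-point half-log concentrations (top 100 uM, 0.5% DMSO), in duplicate. GCLM mRNA quantified by qRT-PCR, normalized to ACTB, GAPDH, POLR2A; bidirectional fitting versus DMSO.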

[3] = read-out: Glutathione S-transferase M3 (GSTM3), GSTM3 (gene 2947); experiment: LTEA_HepaRG_GSTM3: Life Technologies and Expression Analysis (LTEA) Assay for Glutathione S-transferase M3 (GSTM3) using HepaRG (AID 2283501)
Outline: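 HepaRG, plated 48 h, then serum-free induction medium; test chemical 48 h, duplicate; 100 uM top, half-log x8, 0.5% DMSO. Read-out: GSTM3 mRNA (TaqMan qRT-PCR, Fluidigm array). Bidirectional fit vs DMSO.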

[4] = read-out: Heat shock 70 kDa protein 1 (HSPA1A), gene 3303; experiment: LTEA_HepaRG_HSPA1A: Life Technologies and Expression Analysis (LTEA) Assay for Heat shock 70 kDa protein 1 (HSPA1A) using HepaRG (AID 2283502)
Outline: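 Differentiated human HepaRG cells in serum-free induction medium were exposed in duplicate for 48 h to eight concentrations (top 100 uM, half-log steps, 0.5% DMSO). HSPA1A mRNA was quantified by qRT-PCR, normalized to ACTB, GAPDH and POLR2A, and fitted bidirectionally against DMSO.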

[5] = read-out: Hypoxia-inducible factor 1-alpha (Homo sapiens) (UniProt Q16665); experiment: LTEA_HepaRG_HIF1A: Life Technologies and Expression Analysis (LTEA) Assay for Hypoxia-inducible factor 1 (HIF1A) Trancription factor using HepaRG (AID 2283503);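 note: HIF1A transcript by TaqMan qRT-PCR normalized to ACTB GAPDH and POLR2A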
Outline: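 HepaRG, 48 h exposure, 8-pt half-log series from 100 uM, 0.5% DMSO vehicle, duplicates. Readout: HIF1A transcript by qRT-PCR (Fluidigm array), housekeeping-normalised. Bidirectional curve fit vs DMSO baseline.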

[6] = read-out: 3-Hydroxy-3-Methylglutaryl-CoA Synthase 2 (HMGCS2), HMGCS2 (gene 3158); experiment: LTEA_HepaRG_HMGCS2: Life Technologies and Expression Analysis (LTEA) Assay for 3-Hydroxy-3-Methylglutaryl-CoA Synthase 2 (HMGCS2) using HepaRG (AID 2283504)
Outline: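 HepaRG, plated 48 h then switched to serum-free induction media; cmpd 8-pt, max 100 uM, 1/2-log, 0.5% DMSO, n=2, 48 h. HMGCS2 mRNA by Fluidigm TaqMan qRT-PCR, ACTB/GAPDH/POLR2A norm; bidirectional fit vs DMSO.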

HGF (gene 3082) = experiment: LTEA_HepaRG_HGF: Life Technologies and Expression Analysis (LTEA) Assay for Hepatocyte Growth Facto (HGF) using HepaRG (AID 2283505)
Outline: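 Read-out is HGF transcript level by qRT-PCR, normalized to three housekeeping genes, fitted bidirectionally against 0.5% DMSO vehicle. Human HepaRG cells received test chemicals for 48 h at up to 100 uM.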

[7] = read-out: Insulin Like Growth Factor 1 (IGF1), IGF1 (gene 3479); experiment: LTEA_HepaRG_IGF1: Life Technologies and Expression Analysis (LTEA) Assay for Insulin Like Growth Factor 1 (IGF1) using HepaRG (AID 2283506)
Outline: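 Differentiated human HepaRG cells were dosed for 48 h in serum-free induction medium with 0.5% DMSO, eight half-log concentrations up to 100 uM, in duplicate. IGF1 mRNA was quantified by qRT-PCR normalized to ACTB, GAPDH, POLR2A; bidirectional fitting versus DMSO.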

[8] = read-out: Intercellular Adhesion Molecule 1 (ICAM1), ICAM1 (gene 3383); experiment: LTEA_HepaRG_ICAM1: Life Technologies and Expression Analysis (LTEA) Assay for Intercellular Adhesion Molecule 1 (ICAM1) using HepaRG (AID 2283507)
Outline: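 Readout is qRT-PCR mRNA level, normalized to three housekeeping genes and fitted bidirectionally against 0.5% DMSO vehicle. Human HepaRG cultures received compound for 48 h, top concentration 100 uM with half-log dilutions.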

[9] = read-out: Insulin-like growth factor-binding protein 1 (IGFBP1), IGFBP1 (gene 3484); experiment: LTEA_HepaRG_IGFBP1: Life Technologies and Expression Analysis (LTEA) Assay for Insulin-like growth factor-binding protein 1 (IGFBP1) using HepaRG (AID 2283508)
Outline: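 Thawed HepaRG cells are plated for 48 h, switched to serum-free induction medium, then dosed in duplicate for another 48 h (100 uM top, half-log steps). Lysates in RLT go to qRT-PCR, and gain or loss of signal is fitted relative to vehicle.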

[10] = read-out: Interleukin 6 (IL6), IL6 (gene 3569); experiment: LTEA_HepaRG_IL6: Life Technologies and Expression Analysis (LTEA) Assay for Interleukin 6 (IL6) using HepaRG (AID 2283509)
Outline: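 HepaRG cells exposed in duplicate for 48 h to eight half-log concentrations, top 100 uM, in 0.5% DMSO serum-free induction medium. mRNA measured by qRT-PCR, normalized to ACTB, GAPDH and POLR2A. Bidirectional fit versus DMSO.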

[11] = read-out: Interleukin 6 Receptor (IL6R), IL6R (gene 3570); experiment: LTEA_HepaRG_IL6R: Life Technologies and Expression Analysis (LTEA) Assay for Interleukin 6 Receptor (IL6R) using HepaRG (AID 2283510);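 for AC50: TaqMan qRT-PCR signal normalized to ACTB GAPDH and POLR2A housekeeping genes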
Outline: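 Differentiated human HepaRG cells, plated 48 h then switched to serum-free induction medium, were dosed in duplicate for 48 h at eight half-log concentrations up to 100 uM in 0.5% DMSO. IL6R mRNA quantified by qRT-PCR, normalized to ACTB/GAPDH/POLR2A; bidirectional fit versus DMSO.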

[12] = read-out: Potassium channel subfamily K member 1 (KCNK1), KCNK1 (gene 3775); experiment: LTEA_HepaRG_KCNK1: Life Technologies and Expression Analysis (LTEA) Assay for Potassium channel subfamily K member 1 (KCNK1) using HepaRG (AID 2283511)
Outline: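 Differentiated HepaRG cells, 48 h exposure in serum-free induction medium with 0.5% DMSO; 8 concentrations, half-log from 100 uM, duplicate. KCNK1 mRNA by qRT-PCR, normalized to ACTB, GAPDH, POLR2A; bidirectional fit vs DMSO.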

[13] = read-out: Keratin 19 (KRT19), KRT19 (gene 3880); experiment: LTEA_HepaRG_KRT19: Life Technologies and Expression Analysis (LTEA) Assay for Keratin 19 (KRT19) using HepaRG (AID 2283512)
Outline: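 KRT19 transcript levels, measured by Fluidigm qRT-PCR against three housekeeping genes, are fitted for gain or loss of signal relative to DMSO. Human HepaRG cells receive test chemicals (top 100 uM, half-log steps, 0.5% DMSO) for 48 hours.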

[14] = read-out: JUN Transcription Factor, JUN (gene 3725); experiment: LTEA_HepaRG_JUN: Life Technologies and Expression Analysis (LTEA) Assay for JUN Transcription Factor using HepaRG (AID 2283513)
Outline: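 Differentiated HepaRG cells were exposed to chemicals for 48 h in serum-free induction medium, 8 concentrations from 100 uM in half-log steps, 0.5% DMSO vehicle, in duplicate. JUN mRNA was quantified by TaqMan qRT-PCR, normalized to ACTB, GAPDH, POLR2A.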

[15] = read-out: Lipase C (LIPC), LIPC (gene 3990); experiment: LTEA_HepaRG_LIPC: Life Technologies and Expression Analysis (LTEA) Assay for Lipase C (LIPC) using HepaRG (AID 2283514)
Outline: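 HepaRG cells, 48 h after plating, treated in duplicate for 48 h in serum-free induction medium over 8 half-log concentrations from 100 uM, 0.5% DMSO. LIPC mRNA by TaqMan qRT-PCR normalized to ACTB/GAPDH/POLR2A; bidirectional fit versus DMSO.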

[16] = read-out: Lipoprotein lipase (LPL), LPL (gene 4023); experiment: LTEA_HepaRG_LPL: Life Technologies and Expression Analysis (LTEA) Assay for Lipoprotein lipase (LPL) using HepaRG (AID 2283515)
Outline: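 Differentiated HepaRG cells, plated 48 h, then exposed 48 h in serum-free induction medium to 8 concentrations (top 100 uM, half-log steps) in 0.5% DMSO, duplicate. LPL mRNA measured by qRT-PCR, normalized to ACTB, GAPDH and POLR2A.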

[17] = read-out: MicroRNA 122 (MIR122), gene 406906; experiment: LTEA_HepaRG_MIR122: Life Technologies and Expression Analysis (LTEA) Assay for MicroRNA 122 (MIR122) using HepaRG (AID 2283516); note: the transcript read is the microRNA miR-122
Outline: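 Differentiated human HepaRG cells were exposed 48 h in serum-free induction medium to eight half-log concentrations (top 100 uM, 0.5% DMSO). Transcript level was measured by TaqMan qRT-PCR, normalized to ACTB, GAPDH and POLR2A, and fitted bidirectionally versus DMSO.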

[18] = read-out: matrix metalloproteinase-10 (MMP10), MMP10 (gene 4319); experiment: LTEA_HepaRG_MMP10: Life Technologies and Expression Analysis (LTEA) Assay for matrix metalloproteinase-10 (MMP10) using HepaRG (AID 2283517)
Outline: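 Differentiated HepaRG cells in serum-free induction medium exposed 48 h in duplicate to 8-point half-log series up to 100 uM in 0.5% DMSO. mRNA quantified by qRT-PCR, normalised to ACTB, GAPDH, POLR2A; bidirectional fit versus DMSO.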

[19] = read-out: Glutamate-cysteine ligase catalytic (GCLC), GCLC (gene 2729); experiment: LTEA_HepaRG_GCLC: Life Technologies and Expression Analysis (LTEA) Assay for Glutamate-cysteine ligase catalytic (GCLC) using HepaRG (AID 2283498)
Outline: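 Differentiated HepaRG cells exposed 48 h in serum-free induction medium, eight-point half-log series topping at 100 uM in 0.5% DMSO, duplicates. GCLC mRNA by qRT-PCR normalized to ACTB, GAPDH and POLR2A, fitted bidirectionally versus DMSO.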

Measured: AC50

Hypoxia-inducible factor 1-alpha (Homo sapiens), sequence (Q16665 whole entry, looked up): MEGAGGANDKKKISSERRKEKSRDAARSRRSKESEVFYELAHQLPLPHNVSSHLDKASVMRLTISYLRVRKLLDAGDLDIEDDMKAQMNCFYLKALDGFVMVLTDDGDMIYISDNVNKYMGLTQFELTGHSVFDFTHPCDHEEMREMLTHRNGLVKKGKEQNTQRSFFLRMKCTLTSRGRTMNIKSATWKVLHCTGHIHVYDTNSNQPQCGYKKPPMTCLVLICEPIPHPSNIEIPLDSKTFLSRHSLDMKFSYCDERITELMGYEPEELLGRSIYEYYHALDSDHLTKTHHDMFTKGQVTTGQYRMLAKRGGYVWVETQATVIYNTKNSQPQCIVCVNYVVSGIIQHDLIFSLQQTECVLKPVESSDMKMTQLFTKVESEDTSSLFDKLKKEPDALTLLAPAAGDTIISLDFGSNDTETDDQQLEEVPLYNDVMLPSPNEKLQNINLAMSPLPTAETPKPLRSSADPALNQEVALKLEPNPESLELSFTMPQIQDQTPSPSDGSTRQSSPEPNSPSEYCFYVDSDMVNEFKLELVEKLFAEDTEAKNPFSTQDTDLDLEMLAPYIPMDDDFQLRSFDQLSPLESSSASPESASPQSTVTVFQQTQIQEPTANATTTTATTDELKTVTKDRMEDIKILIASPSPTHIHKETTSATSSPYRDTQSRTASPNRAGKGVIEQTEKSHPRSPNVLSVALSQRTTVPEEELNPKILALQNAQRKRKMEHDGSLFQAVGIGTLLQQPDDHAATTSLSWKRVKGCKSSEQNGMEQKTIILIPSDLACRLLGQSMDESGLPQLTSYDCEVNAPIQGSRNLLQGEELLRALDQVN

CC(C)(C)c1ccc(O)c(C(C)(C)C)c1
active: [12] 80.4 nM
inactive: [1] | [2] | [3] | [4] | [5] | [6] | HGF (gene 3082) | [7] | [8] | [9] | [10] | [11] | [13] | [14] | [15] | [16] | [17] | [18]

OC1CCC(C2CCCCC2)CC1 (stereo unspecified)
inactive: [19] | [1] | [2] | [3] | [4] | [5] | [6] | HGF (gene 3082) | [7] | [9] | [10] | [11] | [12] | [13] | [14] | [15] | [16] | [17] | [18]

CCCCCCC(=O)O
inactive: [19] | [1] | [2] | [3] | [4] | [5] | [6] | HGF (gene 3082) | [7] | [9] | [10] | [11] | [12] | [13] | [14] | [15] | [16] | [17] | [18]

c1ccc2c(c1)Cc1ccccc1-2
inactive: [19] | [1] | [2] | [3] | [4] | [6] | HGF (gene 3082) | [7] | [9] | [10] | [11] | [12] | [13] | [14] | [15] | [16] | [17] | [18]

CCCCCCCC(=O)O
inactive: [1] | [2] | [3] | [4] | [5] | [6] | HGF (gene 3082) | [7] | [9] | [10] | [11] | [12] | [13] | [14] | [15] | [16] | [17] | [18]
active: [8] 405 nM

Cc1cc(CCN2CCN(c3nsc4ccccc34)CC2)cc2c1NC(=O)CC2(C)C
active: [1] 76.8 µM | [2] 50 µM | [4] 50 µM | [6] 78 µM | [7] 70.5 µM | [9] 90.9 µM | [10] 79.3 µM | [11] 84.7 µM | [13] 50 µM | [15] 81.6 µM | [16] 50 µM | [17] 78.5 µM
inactive: [3] | [5] | HGF (gene 3082) | [12] | [14] | [18]

CCCCCCCCCCCCCCCS(=O)(=O)Oc1ccccc1
inactive: [19] | [1] | [2] | [3] | [4] | [6] | HGF (gene 3082) | [8] | [9] | [10] | [11] | [12] | [13] | [14] | [15] | [16] | [17] | [18]
active: [7] 27.5 µM
